PubChem BioAssay (NCATS)
Results filed as inconclusive are left out. Activity calls are given as the source filed them. The call rests on the fitted dose curve; in most records, active means well fitted inhibition curve with a large enough effect; inconclusive means small, poorly fitted or top-dose-only effect; inactive means flat fitted curve, though single readings scatter.

System: CP256
Assay: qHTS profiling for inhibitors of Plasmodium falciparum proliferation (AID 504749); further: nearly all actives have a fitted effect of over 60% in size;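 on activity, negative = inhibition: 0% = DMSO vehicle and full inhibition = artemisinin control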
Conditions: P. falciparum in erythrocytes, SYBR Green DNA, 72 h; series mostly up to 28.7 µM; activity, negative = inhibition: at the top concentration
Method in brief: (§1)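 SYBR Green fluorescence of parasite DNA, read after lysis and overnight dark incubation, measured growth over 72 h in erythrocyte culture at 0.3% parasitemia and 2.5% hematocrit. Data normalised to DMSO and 0.29 uM artemisinin, with plate-drift correction.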
Potency means the concentration at half of the fitted maximal effect.

Compound | activity, negative = inhibition
COc1cc(S(C)=O)ccc1-c1nc2ncccc2[nH]1 (stereo not given) | 0.889% (inactive)
CCOc1ccc(S(=O)(=O)O)c2cccnc12 | -0.497% (inactive)
NC(=S)NS(=O)(=O)c1ccc(N)cc1 | 5.82% (inactive)
C[C@]12CC[C@@H]3c4ccc(OC(=O)c5ccccc5)cc4CC[C@H]3[C@@H]1CC[C@@H]2O | 4.93% (inactive)
CC(CCc1ccc(O)cc1)NCC(O)c1ccc(O)cc1 (stereo not given) | 13.7% (inactive)
FC(F)(F)C(F)(F)C(F)(F)C(F)(F)C(F)(F)C(F)(F)F | 5.91% (inactive)
CN(C)CCOc1ccc(/C(=C(/CCCl)c2ccccc2)c2ccccc2)cc1 | -4.24% (inactive)
CNC(=O)OCc1cccc(COC(=O)NC)n1 | 0.629% (inactive)
NCC[C@H](O)C(=O)N[C@@H]1C[C@H](N)[C@@H](O[C@H]2O[C@H](CN)[C@@H](O)[C@H](O)[C@H]2O)[C@H](O)[C@H]1O[C@H]1O[C@H](CO)[C@@H](O)[C@H](N)[C@H]1O | 3.64% (inactive)
NC(N)=O | 4.22% (inactive)
CC1CCCCN1CCCOC(=O)c1ccccc1 (stereo not given) | -13.4% (inactive)
COC(=O)CCC[N+](C)(C)C | 1.99% (inactive)
COC(=O)CC[C@H](N)C(=O)O | 3.14% (inactive)
O=C(OCc1ccccc1)c1ccc(O)cc1 | 11.1% (inactive)
CC(C)(CO)[C@@H](O)C(=O)NCCC(=O)NCCSSCCNC(=O)CCNC(=O)[C@H](O)C(C)(C)CO | 3.65% (inactive)
COC(=O)c1ccccc1O | -5.94% (inactive)
OC[C@H]1O[C@@](CO)(O[C@H]2O[C@H](CO)[C@@H](O)[C@H](O)[C@H]2O)[C@@H](O)[C@@H]1O | -11.7% (inactive)
Nc1nccs1 | 6.36% (inactive)
c1ccc2ccccc2c1 | 0.777% (inactive)
O=S(=O)(O)CCCS(=O)(=O)O | -3.44% (inactive)

Compound | activity, negative = inhibition
O=C1c2ccccc2C(=O)c2c1ccc(O)c2O | 4.15% (inactive)
O=C(NNCNNC(=O)c1ccncc1)c1ccncc1 | 12.4% (inactive)
[O]=[Bi][O]C(=O)[O][Bi]=[O] | 0.149% (inactive)
C=CCN1CCCC1CNC(=O)c1cc(S(N)(=O)=O)cc(OC)c1OC (stereo not given) | 1.8% (inactive)
CC(C)[C@H](N)C(=O)OCC(CO)OCn1cnc2c(=O)[nH]c(N)nc21 (stereo not given in full) | 2.21% (inactive)
CCCCCCCCCCCCCCCCCC(=O)OC[C@@H](O)[C@H]1OC[C@H](O)[C@H]1O | 0.336% (inactive)
CC(=O)[C@H]1CC[C@H]2[C@@H]3C=CC4=CC(=O)CC[C@@]4(C)[C@H]3CC[C@]12C | 3.02% [at 12.8 µM] (inactive)
CCCC(=O)O | 3.92% (inactive)
CC1(C)S[C@@H]2[C@H](NC(=O)C3(N)CCCCC3)C(=O)N2[C@H]1C(=O)O | 1.67% (inactive)
CCCCCCCCCCCC(=O)OCC(O)CO (stereo not given) | -1.05% (inactive)
CCOc1ccc(NC(=S)Nc2ccc(OCC)cc2)cc1 | 5.22% (inactive)
C[C@H](CCC(=O)O)[C@H]1CC[C@H]2[C@@H]3CC[C@@H]4C[C@H](O)CC[C@]4(C)[C@H]3C[C@H](O)[C@]12C | 10.4% (inactive)
CC(C)(COP(=O)(O)OP(=O)(O)OC[C@H]1O[C@@H](n2cnc3c(N)ncnc32)[C@H](O)[C@@H]1OP(=O)(O)O)C(O)C(=O)NCCC(=O)NCCS (stereo not given in full) | -5.85% (inactive)
O=C(CCCCCCCCCCCCC1CCCC1)Nc1ccc(S(=O)(=O)c2ccc(NC(=O)CCCCCCCCCCCCC3CCCC3)cc2)cc1 | 7.36% (inactive)
Nc1nc(=O)n([C@@H]2CS[C@H](CO)O2)cc1F | 1.92% (inactive)
O=C(O)CCC/C=C\C[C@@H]1[C@@H](/C=C/[C@@H](O)COc2cccc(C(F)(F)F)c2)[C@H](O)C[C@@H]1O | -6.9% (inactive)
Cc1c(Cl)cccc1Nc1ncccc1C(=O)O | 7.99% (inactive)
CC(C)=CCC/C(C)=C/CC/C(C)=C/CC/C=C(\C)CC/C=C(\C)CCC=C(C)C | 6.35% (inactive)
CC(=O)Nc1ccc(OC(C)=O)cc1 | 5.9% (inactive)
CC(=O)N[C@@H]1C(O[C@H]2O[C@H](C(=O)O)C(O)[C@H](O)[C@H]2O)[C@H](O)[C@@H](CO)O[C@H]1O[C@@H]1C(C(=O)O)O[C@@H](O[C@H]2[C@H](O)[C@@H](CO)OC(O)[C@@H]2NC(C)=O)[C@H](O)[C@H]1O (stereo not given in full) | 0.792% (inactive)

System: CP260
Assay: as above
Conditions: P. falciparum in erythrocytes, SYBR Green DNA, 72 h; series mostly up to 28.7 µM; activity, negative = inhibition: at the top concentration
Method in brief: as §1

Compound | activity, negative = inhibition | Potency
COc1cc(S(C)=O)ccc1-c1nc2ncccc2[nH]1 (stereo not given) | -4.09% (inactive) | 
CCOc1ccc(S(=O)(=O)O)c2cccnc12 | 1.87% (inactive) | 
NC(=S)NS(=O)(=O)c1ccc(N)cc1 | -21.2% (inactive) | 
C[C@]12CC[C@@H]3c4ccc(OC(=O)c5ccccc5)cc4CC[C@H]3[C@@H]1CC[C@@H]2O |  | 5.01 µM (active)
CC(CCc1ccc(O)cc1)NCC(O)c1ccc(O)cc1 (stereo not given) | -27.7% (inactive) | 
FC(F)(F)C(F)(F)C(F)(F)C(F)(F)C(F)(F)C(F)(F)F | -6.37% (inactive) | 
CN(C)CCOc1ccc(/C(=C(/CCCl)c2ccccc2)c2ccccc2)cc1 | -8.17% (inactive) | 
CNC(=O)OCc1cccc(COC(=O)NC)n1 | -11.8% (inactive) | 
NCC[C@H](O)C(=O)N[C@@H]1C[C@H](N)[C@@H](O[C@H]2O[C@H](CN)[C@@H](O)[C@H](O)[C@H]2O)[C@H](O)[C@H]1O[C@H]1O[C@H](CO)[C@@H](O)[C@H](N)[C@H]1O | 6.35% (inactive) | 
NC(N)=O | -1.34% (inactive) | 
CC1CCCCN1CCCOC(=O)c1ccccc1 (stereo not given) | -1.11% (inactive) | 
COC(=O)CCC[N+](C)(C)C | 6.69% (inactive) | 
COC(=O)CC[C@H](N)C(=O)O | 4.8% (inactive) | 
O=C(OCc1ccccc1)c1ccc(O)cc1 | 0.694% (inactive) | 
CC(C)(CO)[C@@H](O)C(=O)NCCC(=O)NCCSSCCNC(=O)CCNC(=O)[C@H](O)C(C)(C)CO | 4.94% (inactive) | 
COC(=O)c1ccccc1O | 1.07% (inactive) | 
OC[C@H]1O[C@@](CO)(O[C@H]2O[C@H](CO)[C@@H](O)[C@H](O)[C@H]2O)[C@@H](O)[C@@H]1O | 8.78% (inactive) | 
Nc1nccs1 | 6.14% (inactive) | 
c1ccc2ccccc2c1 | 3.68% (inactive) | 
O=S(=O)(O)CCCS(=O)(=O)O | 9.44% (inactive) | 

Compound | activity, negative = inhibition | Potency
O=C1c2ccccc2C(=O)c2c1ccc(O)c2O | -1.36% (inactive) | 
O=C(NNCNNC(=O)c1ccncc1)c1ccncc1 | 9.55% (inactive) | 
[O]=[Bi][O]C(=O)[O][Bi]=[O] | 4.26% (inactive) | 
C=CCN1CCCC1CNC(=O)c1cc(S(N)(=O)=O)cc(OC)c1OC (stereo not given) | 1.88% (inactive) | 
CC(C)[C@H](N)C(=O)OCC(CO)OCn1cnc2c(=O)[nH]c(N)nc21 (stereo not given in full) | 1.03% (inactive) | 
CCCCCCCCCCCCCCCCCC(=O)OC[C@@H](O)[C@H]1OC[C@H](O)[C@H]1O | -1.96% (inactive) | 
CC(=O)[C@H]1CC[C@H]2[C@@H]3C=CC4=CC(=O)CC[C@@]4(C)[C@H]3CC[C@]12C | 3.83% [at 12.8 µM] (inactive) | 
CCCC(=O)O | 1.73% (inactive) | 
CC1(C)S[C@@H]2[C@H](NC(=O)C3(N)CCCCC3)C(=O)N2[C@H]1C(=O)O | -0.502% (inactive) | 
CCCCCCCCCCCC(=O)OCC(O)CO (stereo not given) | -0.305% (inactive) | 
CCOc1ccc(NC(=S)Nc2ccc(OCC)cc2)cc1 | -0.17% (inactive) | 
C[C@H](CCC(=O)O)[C@H]1CC[C@H]2[C@@H]3CC[C@@H]4C[C@H](O)CC[C@]4(C)[C@H]3C[C@H](O)[C@]12C | 4.1% (inactive) | 
CC(C)(COP(=O)(O)OP(=O)(O)OC[C@H]1O[C@@H](n2cnc3c(N)ncnc32)[C@H](O)[C@@H]1OP(=O)(O)O)C(O)C(=O)NCCC(=O)NCCS (stereo not given in full) | 9.4% (inactive) | 
O=C(CCCCCCCCCCCCC1CCCC1)Nc1ccc(S(=O)(=O)c2ccc(NC(=O)CCCCCCCCCCCCC3CCCC3)cc2)cc1 | -23.8% (inactive) | 
Nc1nc(=O)n([C@@H]2CS[C@H](CO)O2)cc1F | 6.17% (inactive) | 
O=C(O)CCC/C=C\C[C@@H]1[C@@H](/C=C/[C@@H](O)COc2cccc(C(F)(F)F)c2)[C@H](O)C[C@@H]1O | -5.91% (inactive) | 
Cc1c(Cl)cccc1Nc1ncccc1C(=O)O | 2.97% (inactive) | 
CC(C)=CCC/C(C)=C/CC/C(C)=C/CC/C=C(\C)CC/C=C(\C)CCC=C(C)C | -24.4% (inactive) | 
CC(=O)Nc1ccc(OC(C)=O)cc1 | 3.96% (inactive) | 
CC(=O)N[C@@H]1C(O[C@H]2O[C@H](C(=O)O)C(O)[C@H](O)[C@H]2O)[C@H](O)[C@@H](CO)O[C@H]1O[C@@H]1C(C(=O)O)O[C@@H](O[C@H]2[C@H](O)[C@@H](CO)OC(O)[C@@H]2NC(C)=O)[C@H](O)[C@H]1O (stereo not given in full) | 4.96% (inactive) | 
